{"source": "paper PMC5540273", "about": "(PLoS ONE, 2017);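 further: KINOMEscan kinase panel screen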", "data": [{"tested_on": "GRK7", "conditions": "concentration: 1 μM, replicates: in singlicate; n = 1", "units": {"%Inh": "%"}, "values": [{"compound": "Cn1cncc1-c1ccc2ncnc(Nc3ccc(OCc4ccccc4)cc3)c2c1", "note": "[GW320571]", "%Inh": 0}, {"compound": "Cc1cc(-c2ccc3c(c2)CC[C@@H](N[C@@H](C)c2ccccc2)C3)cnc1N.Cl", "note": "[GW412617]", "%Inh": 0}, {"compound": "Fc1cccc(COc2nnc(-c3ccc4c(c3)CCO4)o2)c1", "%Inh": 8}, {"compound": "O=C(Nc1n[nH]c2cc(-c3cccc(F)c3F)ccc12)C1CC1", "note": "[SB-733894]", "%Inh": 55}, {"compound": "COc1cc(Nc2nccc(N3CCC(NC(=O)Nc4cc(C)ccc4C)C3)n2)cc(OC)c1OC", "note": "(stereo not shown) [GSK1379762]", "%Inh": 0}, {"compound": "CC(C)(C)c1ccc(C(=O)Nc2cn3cc(Cl)ccc3n2)cc1", "%Inh": 0}, {"compound": "COc1ccc2nc(-c3cccc(C)n3)nc(Nc3ccncc3)c2c1", "note": "[GSK204919]", "%Inh": 0}, {"compound": "Cc1c(O)cccc1Nc1ccnc2ccc(C(F)(F)F)cc12.Cl", "note": "[GW466413]", "%Inh": 0}, {"compound": "Cc1ccc(-c2cc(-c3c[nH]nc3-c3ccccn3)ccn2)cc1", "note": "[GW684088]", "%Inh": 0}, {"compound": "O=S(=O)(c1ccc(-c2ccnc3[nH]ccc23)cc1)N1CCCC1", "note": "[GSK846226]", "%Inh": 0}, {"compound": "Cn1ccc2ncnc(Oc3cccc(C(=O)Nc4ccccc4)c3)c21", "%Inh": 21}, {"compound": "CCCc1ccc(S(=O)(=O)NC2CCN(c3ccnc(Nc4ccc(F)cc4)n3)C2)cc1", "note": "(stereo not shown) [GSK1379715]", "%Inh": 0}, {"compound": "O=C1NC(=O)C(N2CCc3ccccc32)=C1c1ccccc1Cl", "note": "[SB-373598]", "%Inh": 0}, {"compound": "COC(=O)c1c(-c2ccccc2)c2cc(OC)ccc2c(=O)n1Cc1ccccc1", "%Inh": 24}, {"compound": "COc1cccc(-c2cc(-c3c[nH]nc3-c3ccccn3)ccn2)c1", "note": "[GW680338]", "%Inh": 0}, {"compound": "COc1cc2ncnc(Nc3ccc4nc(-c5ccccc5)[nH]c4c3)c2cc1OC.Cl", "note": "[GW282450]", "%Inh": 0}, {"compound": "COC(=O)c1c(-c2ccccc2)c2cc(C(=O)O)ccc2c(=O)n1Cc1ccccc1", "%Inh": 0}, {"compound": "Cc1cccc(-c2nc(Nc3ccncc3)c3ccccc3n2)n1", "note": "[GW855857]", "%Inh": 0}, {"compound": "Cc1cccc(-c2nc(-c3ccc(S(C)(=O)=O)cc3)sc2-c2ccnc(NCCc3ccccc3)c2)c1", "%Inh": 7}, {"compound": "CN(C)CCN(C)C(=O)c1cc(-c2ccncc2)c(-c2ccc(Cl)c(O)c2)o1.Cl.Cl", "note": "[SB-710397]", "%Inh": 0}, {"compound": "Cc1nnc(-c2ccc3occ(-c4ccc(S(C)=O)cc4)c3c2)[nH]1", "note": "(stereo not shown)", "%Inh": 6}, {"compound": "COc1cc2nccc(Nc3ccc(NC(=O)c4ccc(C)cc4)c(O)c3)c2cc1OC.Cl", "note": "[GW440132]", "%Inh": 0}, {"compound": "Cc1cccc(-c2cc(Nc3ccncc3)c3ccccc3n2)n1", "note": "[GSK223675]", "%Inh": 0}, {"compound": "Cn1ccc2ncnc(Oc3ccc(Nc4nc5ccccc5[nH]4)cc3)c21", "%Inh": 0}, {"compound": "Cc1cc(NCC(c2ccccc2)c2ccccc2)nc(NCc2ccc(C(F)(F)F)cc2)n1", "note": "[GW497681]", "%Inh": 0}, {"compound": "Cc1cccc(-c2nc(C)cc(Nc3ccncc3)n2)n1", "note": "[GSK257997]", "%Inh": 0}, {"compound": "Cl.c1ccc(-c2n[nH]cc2-c2ccnc(-c3ccc(CN4CCOCC4)cc3)c2)nc1", "note": "[GW776245]", "%Inh": 0}, {"compound": "Cc1ccc(NC(=O)Nc2cc(C(C)(C)C)nn2-c2ccccc2)cc1", "note": "[GSK1014915]", "%Inh": 0}, {"compound": "CC1=C(C(=O)Nc2cc3cn[nH]c3cc2F)C(c2ccc(C(F)(F)F)cc2)CC(=O)N1", "note": "(stereo not shown) [GSK429286]", "%Inh": 0}, {"compound": "Nc1nc(-c2nccs2)c(-c2ccnc3ccccc23)s1", "note": "[GW693542]", "%Inh": 0}, {"compound": "COc1ccc(C2=C(Nc3cccc(C(=O)O)c3)C(=O)NC2=O)cc1", "note": "[SB-390765]", "%Inh": 12}, {"compound": "O=C(O)COc1ncnc2cc(-c3ccc4[nH]ncc4c3)sc12", "%Inh": 0}, {"compound": "Cc1cccc(-c2nc(Nc3cccc(C(N)=O)c3)c3ccccc3n2)n1", "note": "[GW876019]", "%Inh": 9}, {"compound": "CC(C)(C)c1ccc(C(=O)Nc2cn3cc(-c4cccnc4)ccc3n2)cc1", "%Inh": 24}, {"compound": "COc1ccccc1CNC(=O)c1cc(C(=O)c2ccccc2C)c[nH]1", "note": "[GSK364507]", "%Inh": 0}]}, {"tested_on": "GSK3A", "conditions": "concentration: 1 μM, replicates: in singlicate; n = 1", "units": {"%Inh": "%"}, "values": [{"compound": "Cn1cncc1-c1ccc2ncnc(Nc3ccc(OCc4ccccc4)cc3)c2c1", "note": "[GW320571]", "%Inh": 0}, {"compound": "Cc1cc(-c2ccc3c(c2)CC[C@@H](N[C@@H](C)c2ccccc2)C3)cnc1N.Cl", "note": "[GW412617]", "%Inh": 0}, {"compound": "Fc1cccc(COc2nnc(-c3ccc4c(c3)CCO4)o2)c1", "%Inh": 0}, {"compound": "O=C(Nc1n[nH]c2cc(-c3cccc(F)c3F)ccc12)C1CC1", "note": "[SB-733894]", "%Inh": 0}, {"compound": "COc1cc(Nc2nccc(N3CCC(NC(=O)Nc4cc(C)ccc4C)C3)n2)cc(OC)c1OC", "note": "(stereo not shown) [GSK1379762]", "%Inh": 0}, {"compound": "CC(C)(C)c1ccc(C(=O)Nc2cn3cc(Cl)ccc3n2)cc1", "%Inh": 3}, {"compound": "COc1ccc2nc(-c3cccc(C)n3)nc(Nc3ccncc3)c2c1", "note": "[GSK204919]", "%Inh": 0}, {"compound": "Cc1c(O)cccc1Nc1ccnc2ccc(C(F)(F)F)cc12.Cl", "note": "[GW466413]", "%Inh": 9}, {"compound": "Cc1ccc(-c2cc(-c3c[nH]nc3-c3ccccn3)ccn2)cc1", "note": "[GW684088]", "%Inh": 22}, {"compound": "O=S(=O)(c1ccc(-c2ccnc3[nH]ccc23)cc1)N1CCCC1", "note": "[GSK846226]", "%Inh": 15}, {"compound": "Cn1ccc2ncnc(Oc3cccc(C(=O)Nc4ccccc4)c3)c21", "%Inh": 24}, {"compound": "CCCc1ccc(S(=O)(=O)NC2CCN(c3ccnc(Nc4ccc(F)cc4)n3)C2)cc1", "note": "(stereo not shown) [GSK1379715]", "%Inh": 2}, {"compound": "O=C1NC(=O)C(N2CCc3ccccc32)=C1c1ccccc1Cl", "note": "[SB-373598]", "%Inh": 4}, {"compound": "COC(=O)c1c(-c2ccccc2)c2cc(OC)ccc2c(=O)n1Cc1ccccc1", "%Inh": 14}, {"compound": "COc1cccc(-c2cc(-c3c[nH]nc3-c3ccccn3)ccn2)c1", "note": "[GW680338]", "%Inh": 3}, {"compound": "COc1cc2ncnc(Nc3ccc4nc(-c5ccccc5)[nH]c4c3)c2cc1OC.Cl", "note": "[GW282450]", "%Inh": 0}, {"compound": "COC(=O)c1c(-c2ccccc2)c2cc(C(=O)O)ccc2c(=O)n1Cc1ccccc1", "%Inh": 0}, {"compound": "Cc1cccc(-c2nc(Nc3ccncc3)c3ccccc3n2)n1", "note": "[GW855857]", "%Inh": 4}, {"compound": "Cc1cccc(-c2nc(-c3ccc(S(C)(=O)=O)cc3)sc2-c2ccnc(NCCc3ccccc3)c2)c1", "%Inh": 0}, {"compound": "CN(C)CCN(C)C(=O)c1cc(-c2ccncc2)c(-c2ccc(Cl)c(O)c2)o1.Cl.Cl", "note": "[SB-710397]", "%Inh": 0}, {"compound": "Cc1nnc(-c2ccc3occ(-c4ccc(S(C)=O)cc4)c3c2)[nH]1", "note": "(stereo not shown)", "%Inh": 86}, {"compound": "COc1cc2nccc(Nc3ccc(NC(=O)c4ccc(C)cc4)c(O)c3)c2cc1OC.Cl", "note": "[GW440132]", "%Inh": 4}, {"compound": "Cc1cccc(-c2cc(Nc3ccncc3)c3ccccc3n2)n1", "note": "[GSK223675]", "%Inh": 17}, {"compound": "Cn1ccc2ncnc(Oc3ccc(Nc4nc5ccccc5[nH]4)cc3)c21", "%Inh": 12}, {"compound": "Cc1cc(NCC(c2ccccc2)c2ccccc2)nc(NCc2ccc(C(F)(F)F)cc2)n1", "note": "[GW497681]", "%Inh": 4}, {"compound": "Cc1cccc(-c2nc(C)cc(Nc3ccncc3)n2)n1", "note": "[GSK257997]", "%Inh": 27}, {"compound": "Cl.c1ccc(-c2n[nH]cc2-c2ccnc(-c3ccc(CN4CCOCC4)cc3)c2)nc1", "note": "[GW776245]", "%Inh": 0}, {"compound": "Cc1ccc(NC(=O)Nc2cc(C(C)(C)C)nn2-c2ccccc2)cc1", "note": "[GSK1014915]", "%Inh": 0}, {"compound": "CC1=C(C(=O)Nc2cc3cn[nH]c3cc2F)C(c2ccc(C(F)(F)F)cc2)CC(=O)N1", "note": "(stereo not shown) [GSK429286]", "%Inh": 10}, {"compound": "Nc1nc(-c2nccs2)c(-c2ccnc3ccccc23)s1", "note": "[GW693542]", "%Inh": 5}, {"compound": "COc1ccc(C2=C(Nc3cccc(C(=O)O)c3)C(=O)NC2=O)cc1", "note": "[SB-390765]", "%Inh": 7}, {"compound": "O=C(O)COc1ncnc2cc(-c3ccc4[nH]ncc4c3)sc12", "%Inh": 25}, {"compound": "Cc1cccc(-c2nc(Nc3cccc(C(N)=O)c3)c3ccccc3n2)n1", "note": "[GW876019]", "%Inh": 16}, {"compound": "CC(C)(C)c1ccc(C(=O)Nc2cn3cc(-c4cccnc4)ccc3n2)cc1", "%Inh": 16}, {"compound": "COc1ccccc1CNC(=O)c1cc(C(=O)c2ccccc2C)c[nH]1", "note": "[GSK364507]", "%Inh": 15}]}]}
